From PubChem
D2 antag = HTS Assay for Allosteric Antagonists of the Human D2 Dopamine Receptor: Primary Screen for Antagonists; D(2) dopamine receptor (Homo sapiens), P14416; HEK293 TREx D2 cells, calcium flux, dopamine EC80; inhibition, % at 10 µM; 340,000 tested, 2% active; in the data active = inhibition above about 30%; inactive = below that, where a call was filed; note: 0% is about no effect
Target sequence (P14416 whole entry, looked up): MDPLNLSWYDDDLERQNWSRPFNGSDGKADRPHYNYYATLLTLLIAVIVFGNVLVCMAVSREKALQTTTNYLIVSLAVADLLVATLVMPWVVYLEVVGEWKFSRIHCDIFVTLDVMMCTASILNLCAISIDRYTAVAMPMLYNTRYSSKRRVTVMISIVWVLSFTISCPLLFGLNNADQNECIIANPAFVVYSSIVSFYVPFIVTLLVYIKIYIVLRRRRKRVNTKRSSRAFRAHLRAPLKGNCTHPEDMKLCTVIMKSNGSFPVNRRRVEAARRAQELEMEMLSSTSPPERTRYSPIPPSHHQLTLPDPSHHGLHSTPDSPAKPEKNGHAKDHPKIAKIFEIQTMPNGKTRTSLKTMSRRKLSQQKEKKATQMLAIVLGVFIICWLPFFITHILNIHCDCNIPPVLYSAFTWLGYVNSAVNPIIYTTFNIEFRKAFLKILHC
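Overnight-induced (tetracycline, 30 C) HEK293 T-REx cells carrying force-coupled D2 receive a no-wash calcium dye, then compound, then EC80 dopamine at 180 s; signals are read kinetically throughout.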
D2 ag-1 = Beta-Arrestin HTS for Positive Allosteric Modulators of the Human D2 Dopamine Receptor: Agonists | D(2) dopamine receptor (Homo sapiens), P14416 | DiscoveRx PathHunter D2 beta-arrestin, luminescence, 90 min; 100% = 57 uM dopamine signal | activation, % (concentration not given with the values) | 360,000 tested, 0.084% active; in the data active = activation above about 40%; inconclusive = between about 15% and that limit
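Agonist mode: compounds alone added to overnight-plated D2 PathHunter cells for 90 min at 37 C, with 57 uM final dopamine (EC100) defining full response. Beta-arrestin recruitment detected by chemiluminescent reagent, read after 1 h at ambient temperature.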
D2 PAM-1 = HTS Assay for Positive Allosteric Modulators of the Human D2 Dopamine Receptor: Primary Screen for Potentiators; D(2) dopamine receptor (Homo sapiens), P14416; HEK293 T-REx D2, calcium flux, EC20 dopamine potentiation; potentiation, % at 10 µM; 340,000 tested, 0.34% active;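 active = potentiation over 3 SD above the plate norm, cut at about 30% in these data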; note: 0% is about no effect
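Using a no-wash calcium dye in inducible, force-coupled HEK293 Trex cells expressing D2, we tracked fluorescence each second for 180 s after compound, then for 180 s after EC20 dopamine to detect augmented signalling.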
LDHA block = qHTS assay for inhibitors of human lactate dehydrogenase; 480,000 tested, 0.15% active; activity change, % (values are at about 110 or 230 µM); purified LDHA, NADH/diaphorase-resazurin fluorescence; stronger effect = lower value; AID 1347041, 2019; L-lactate dehydrogenase A chain (Homo sapiens), P00338; in the data active = activity change below about -30%; inconclusive = mostly about -25% to -30%;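 note: plate controls were DMSO wells for no effect and wells without enzyme for full effect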
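Human LDH5 (2 nM) was incubated with 0.06 mM NADH and 0.2 mM pyruvate for 5 min at room temperature in Tris pH 7.4. Remaining NADH was coupled through diaphorase/resazurin, and resorufin fluorescence was read at 0 and 20 min.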
D2 PAM-2 = Beta-Arrestin HTS for Positive Allosteric Modulators of the Human D2 Dopamine Receptor: Potentiators; D(2) dopamine receptor (Homo sapiens), P14416; DiscoveRx D2 beta-arrestin cells, luminescence, 90 min; 100% = 57 uM dopamine signal; potentiation, % (concentration not given with the values); 360,000 tested, 0.23% active; in the data active = potentiation above about 50%; inconclusive = mostly about 30% to 49%
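D2 cells co-treated with compound plus 50 nM dopamine (EC20) for 90 min at 37 deg C to detect potentiation. Beta-arrestin recruitment was read as enzyme-fragment luminescence after 1 h at ambient temperature. Full response was set by 57 uM dopamine.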
D2 ag-2 = HTS Assay for Allosteric Agonists of the Human D2 Dopamine Receptor: Primary Screen for Agonists; D(2) dopamine receptor (Homo sapiens), P14416; activation, % at 2 µM; HEK293 T-REx D2 cells, calcium flux agonist mode; 340,000 tested, 0.53% active;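 active = activation over 3 SD above normal in the single-dose calcium agonist read, cut at about 30% in these data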; note: 0% is about no effect
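Tetracycline-induced HEK293 Trex cells with D2 receptor force-coupled to calcium signaling, plated overnight at 30 C and loaded with no-wash calcium dye. Calcium flux read kinetically for 180 s after compound addition; responses flag agonists.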
An asterisk follows results filed as active; ? = inconclusive; nt = no result shown. Most compounds without a hit are left out; they make up all but 2.1% or so of the library.

SMILES	D2 antag	D2 ag-1	D2 PAM-1	LDHA block	D2 PAM-2	D2 ag-2
c1cc(-c2noc(-c3ccco3)n2)cc(-c2noc(-c3ccco3)n2)c1	nt	nt	nt	-1	nt	nt
CCCc1nnc(NC(=O)CCS(=O)(=O)c2ccccc2)s1	-16	0	32*	-4	-4	0
O=C(COC(=O)/C=C/c1cccs1)Nc1ccc(F)cc1	6	-1	11	0	-6	0
O=C(COc1ccc(F)cc1)NC1CCCN(c2ncccn2)C1 (stereo not given)	nt	nt	nt	-1	nt	nt
CCN(Cc1nc(-c2cccc(Cl)c2)no1)CC1CCCO1 (stereo not given)	-17	1	5	-6	-4	1
COc1cc(C2CC(=O)N3CN(c4ccc(C)c(Cl)c4)CSC3=C2C#N)ccc1O (stereo not given)	nt	nt	nt	59	nt	nt
COCCNC(=O)c1c[nH]c2ccc(S(=O)(=O)N3CCOCC3)cc2c1=O	46*	-2	-8	-1	-4	1
CCCCNCCOCCOc1ccccc1-c1ccccc1	76*	2	-21	-16	-27	0
CCn1c(SCC(=O)Nc2ccc3c(c2)c2ccccc2n3CC)nnc1-c1ccco1	45*	0	9	-4	-21	0
C=CCNC(=S)NNC(=O)CC12CC3CC(CC(C3)C1)C2	34*	-3	-5	-4	-6	0
CCC(C)(C)NC(=O)c1ccc2c(c1)N(CC(=O)NC1CCCC1)C(=O)C(C)(C)O2	62*	-6	-31	4	-12	-1
Cc1ccc(C)c(-n2c(Cc3cc(=O)[nH]c(=O)[nH]3)nnc2SCC(=O)c2ccccc2)c1	nt	nt	nt	-1	nt	nt
C/C=C(/C)C(=O)Nc1cccc(C2=NOC3(C2)C[C@@H](C(N)=O)N(C(=O)CC(c2ccccc2)c2ccccc2)C3)c1 (stereo not given in full)	32*	-2	37*	3	-4	1
O=C(CSc1nc2cc([N+](=O)[O-])ccc2o1)NCc1ccc(F)cc1	nt	nt	nt	3	nt	nt
O/N=C1\CC(c2ccccc2)Oc2c(Cl)cc(Cl)cc21 (stereo not given)	nt	nt	nt	0	nt	nt
CCOC(=O)c1c(NC(=O)COC(=O)c2ccc(O)cc2)sc(C(=O)N(C)C)c1C	-9	0	36*	0	-5	0
C=CCNc1nc(C(=O)OC(C)C(=O)Nc2ccc(F)c(F)c2F)cs1 (stereo not given)	nt	nt	nt	-3	nt	nt
NC(=O)c1ccccc1NC(=O)CC12CC3CC(CC(Br)(C3)C1)C2	-5	-1	36*	1	-5	5
O=C(CSc1nc2ccccc2s1)N1CCOCC1	-19	-1	15	-8	4	1
CCC(C)(C)C1CCC(NC(=O)Cn2nc(C(N)=O)c3ccccc3c2=O)CC1 (stereo not given)	nt	nt	nt	-12	nt	nt
CN(C)c1ccc(NC(=O)CSc2ccc(F)cc2)cc1	nt	nt	nt	12	nt	nt
CN(C)CCCN(C(=O)/C=C/c1cccs1)c1nc2c(F)cccc2s1	-10	1	-12	2	-11	2
O=C(Nc1ccccc1N1CCOCC1)c1cc(-c2ccco2)nc2ccccc12	2	2	7	-3	16	0
CCCn1cnc2nc(CSc3ccccc3NC(=O)c3ccccc3C)cc(=O)n21	nt	nt	nt	0	nt	nt
CCCCCCc1cc2cc(-c3nnc(-c4ccccc4OC)o3)c(=O)oc2cc1O	-43	?	-1	-5	155*	110*
SMILES	D2 antag	D2 ag-1	D2 PAM-1	LDHA block	D2 PAM-2	D2 ag-2
CCOC(=O)c1ccc(OCc2ccccc2C#N)cc1	nt	nt	nt	7	nt	nt
Cc1ccc(CNc2ccc3c(c2)ncn3C(C)C)cc1	-3	-2	-1	10	-11	37*
Cc1ccc(S(=O)(=O)c2c(C)c(C)n(Cc3ccco3)c2N)cc1	nt	nt	nt	5	nt	nt
O=C(NNC(=O)C1CCN(S(=O)(=O)c2cccc(C(F)(F)F)c2)CC1)C1CC1	4	1	-3	0	3	0
CCOc1ccc(-c2c(C(=O)N/N=C/c3ccc(C)o3)nnn2-c2nonc2N)cc1	8	-4	-5	-4	-1	0
O=C(NC1CCN(Cc2ccccc2)CC1)c1ccc(Cl)cc1Cl	61*	1	-20	-11	-86	1
CC(=NCCc1ccccc1)C1=C(O)CSC1=O	-12	0	1	-1	?	35*
Cc1cc([N+](=O)[O-])ccc1N=C/C(Br)=C/c1ccccc1	nt	nt	nt	34	nt	nt
O=C(Cc1ccccc1)N1CCN(c2ccccc2F)CC1	-11	7	-5	-1	-2	9
Nc1[nH]n2c(=O)c3c(nc2c1N=Nc1ccccc1)CCCC3	37*	-3	-5	3	-15	0
COc1ccc(NC(=O)CN(C)CC(=O)Nc2ccccc2SC)cc1	-8	-4	-6	-35*	-9	-1
CC(C)(C)c1ccc(NC(=O)c2ccccc2)c([N+](=O)[O-])c1	15	-3	33*	0	-6	3
CN(C)S(=O)(=O)c1ccc(N2CCCC2)c(C(=O)NNC(=O)COc2ccccc2F)c1	57*	-1	-5	-1	2	1
Cc1ccc(C(C)C)c(OCC(=O)Nc2sc3c(c2C#N)CC(C)(C)NC3(C)C)c1	17	-2	2	-1	-7	0
Cc1cc(C(=O)NC2CCCC2)c2ccccc2n1	nt	1	-1	-12	-8	nt
COc1ccc(OC)c(NC(=O)Cc2c(C)c3ccc(OC)cc3oc2=O)c1	nt	nt	nt	7	nt	nt
Cc1n[nH]c(C)c1Cl	nt	nt	nt	2	nt	nt
CC1CCN(CCc2nc3cc(NS(=O)(=O)c4ccccc4)ccc3n2C)CC1	30*	-5	-22	0	-47	1
COc1ccc(OC)c(NC(=O)CCCSc2ccccc2)c1	-7	1	-2	9	4	0
CC(=O)NNC(=O)CN1C(=O)/C(=C/c2ccccc2)SC1=S	74*	7	0	-2	0	-4
COc1ccccc1Nc1nc(N)nc(CN2CCN(c3ccccc3F)CC2)n1	-7	1	19	-7	-29	-1
